Source: PubChem BioAssay
For some assays here: Entries with a potency or affinity are not part of this list. Active and inactive are the calls of the source.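 Rule for the calls, unless noted: active = primary screen active and over 50% activation in each of two duplicate runs; inactive = the rest.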

Columns and labels:
[1] = tested on: TRPC4 beta (transient receptor potential cation channel C4), mouse; assay: activators of mouse TRPC4 channel, confirmation, cell-based, Fluo4 calcium, HEK293 TRPC4beta/mu-opioid, duplicates, 10 µM (AID 2426;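 active = fluorescence ratio normalized to control raised more than 50% in primary screen plus both repeat runs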;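 for activation: percent rise of integrated ratio over buffer wells lacking compound which define 0%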); details: Fluo4 calcium fluorescence, at 10 µM; stronger effect = higher value
[2] = tested on: transient receptor potential cation channel C4 beta (TRPC4), mouse; assay: activators of mouse TRPC4 channel, confirmation, cell-based, second round, Fluo4, HEK293 TRPC4beta/mu-opioid, 1 µM (AID 2461); details: Fluo4 calcium fluorescence, at 1 µM; stronger effect = higher value;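 for activation: 0% = wells without test compound as baseline of integrated fluorescence ratio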
[3] = tested on: TRPC4 (transient receptor potential cation channel C4 beta), mouse; assay: positive allosteric modulators of mouse TRPC4, confirmation, cell-based, second round, Fluo-4, HEK293 TRPC4beta/mu-opioid, 1 µM (AID 2554;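 active = primary screen hit whose fluorescence ratio, in both repeats, exceeds the weak agonist control mean by 3 SD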); details: DAMGO EC20, Fluo-4 calcium flux, at 1 µM; stronger effect = higher value
[4] = tested on: TRPC4 beta (transient receptor potential cation channel C4), mouse; assay: positive allosteric modulators of mouse TRPC4, confirmation, cell-based, Fluo-4, HEK293 TRPC4beta/mu-opioid (AID 2555;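 active = primary screen hit whose calcium fluorescence ratio, in both repeats, exceeds the weak agonist control mean by 3 SD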); details: DAMGO EC20, Fluo-4 calcium flux, at 10 µM; stronger effect = higher value
[5] = molecular target: Short transient receptor potential channel 4 (Mus musculus) (UniProt Q9QUQ5); assay: inhibitors of mouse TRPC4 channel, confirmation, cell-based, Fluo4, HEK293 TRPC4beta/mu-opioid (AID 2636;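 active = calcium signal cut by more than 3 SD below the full-agonist control yet still positive, in both repeats and the earlier primary screen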); details: DAMGO, Fluo4 calcium flux, at 10 µM; stronger effect = higher value
[6] = molecular target: Short transient receptor potential channel 4 (Mus musculus) (UniProt Q9QUQ5); assay: inhibitors of mouse TRPC4 channel, confirmation, cell-based, second round, Fluo4, HEK293 TRPC4beta/mu-opioid, 1 µM (AID 2637;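 active = calcium signal ratio cut to more than 3 SD under the fully stimulated control mean yet still positive, in both repeats and the primary screen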); details: Fluo4 calcium flux, DAMGO, at 1 µM; stronger effect = higher value
[7] = molecular target: Short transient receptor potential channel 4 (Mus musculus) (UniProt Q9QUQ5); assay: TRPC4 positive allosteric modulators, dose response, cell-based, HEK293 TRPC4/mu-opioid, Fluo-4 calcium, EC20 DAMGO (AID 434941;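 active = earlier screen potentiator hit that boosts the TRPC4 ion channel at some dose, with a dose response; inactive = no potentiation, no dose response, or not a prior hit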;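 note: calcium entry triggered by an EC20 dose of DAMGO at the co-expressed mu-opioid receptor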)
[8] = molecular target: Short transient receptor potential channel 4 (Mus musculus) (UniProt Q9QUQ5); assay: mouse TRPC4 channel inhibitors, dose response, cell-based, HEK293 TRPC4/mu-opioid, Fluo-4 calcium (AID 434942;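 active = primary screen inhibitor hit that blocks the TRPC4 channel at some tested dose, yielding a dose curve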)
[9] = molecular target: Short transient receptor potential channel 6 (Mus musculus) (UniProt Q61143); assay: inhibition of mouse TRPC6 channel, confirmation, selectivity assay for TRPC4 inhibitor project, cell-based, HEK293, membrane potential dye, duplicate (AID 434948;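 active = active in primary screen and both duplicates, each dropping signal beyond three positive-control SD with fluorescence still positive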); details: HEK293 TRPC6, membrane potential dye fluorescence, at 10 µM, stimulated with maximal-effect acetylcholine; stronger effect = higher value
[10] = molecular target: Short transient receptor potential channel 6 (Mus musculus) (UniProt Q61143); assay: activation of mouse TRPC6 channel, confirmation, selectivity assay for TRPC4 activator project, cell-based, HEK293, membrane potential dye, duplicate (AID 434950;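 active = membrane potential signal rise above negative control mean plus 3 SD in both duplicates, also active in the earlier TRPC4 screen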;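 for activation: 0% = buffer only wells and 100% = acetylcholine maximal-effect wells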); details: HEK293 TRPC6, membrane potential fluorescence, at 10 µM; stronger effect = higher value
[11] = molecular target: Short transient receptor potential channel 6 (Mus musculus) (UniProt Q61143); assay: TRPC6 potentiation by TRPC4 potentiator hits, confirmation, selectivity assay for TRPC4 potentiator project, HEK293 cells, membrane potential dye, duplicate (AID 434952;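 active = compound raising the membrane signal above positive-control mean plus 3 SD in both repeats, and a primary screen hit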); details: HEK293 TRPC6, membrane potential dye fluorescence, at 10 µM, maximal acetylcholine added after compound; stronger effect = higher value
[12] = molecular target: Short transient receptor potential channel 4 (Mus musculus) (UniProt Q9QUQ5); assay: calcium flux activators in TRPC4/5HT1a cells, counter-screen for TRPC4 activator project, cell-based, second counter screen, HEK293 TRPC4/5HT1a, Fluo-4 (AID 434977;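 active = calcium signal rise above buffer-control mean plus 5 SD in both duplicates, and also a hit in the primary screen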;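 for activation: plate controls were assay buffer for no effect and maximal serotonin response for full effect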); details: Fluo-4 calcium flux, at 10 µM; stronger effect = higher value
[13] = calcium flux inhibitors in TRPC4/5HT1a cells, confirmation, counter-screen for TRPC4 inhibitor project, cell-based, second counter screen, HEK293 TRPC4/5HT1a, Fluo-4 (AID 434978;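 active = primary screen active whose calcium signal fell more than 3 SD beyond the full-serotonin control mean in both duplicate plates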;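 note: serotonin given first at submaximal then at maximal dose after compound preincubation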); details: Fluo-4 calcium flux, at 10 µM, serotonin added to trigger calcium flux; stronger effect = higher value
[14] = tested on: TRPC4 (mouse), co-expressed with 5HT1a in HEK293; assay: calcium flux potentiators in TRPC4/5HT1a cells, confirmation, counter-screen for TRPC4 potentiator project, cell-based, second counter screen, HEK293 TRPC4/5HT1a, Fluo-4 (AID 434979;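 active = signal rise over 3 SD above mean of control wells given weak agonist, in both repeats and first screen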); details: Fluo-4 calcium flux, at 10 µM, serotonin added at its EC20 dose; stronger effect = higher value
[15] = calcium flux activation in mu-opioid HEK293 cells, confirmation, counter-screen for TRPC4 activator project, cell-based, HEK293 mu-opioid receptor line (AID 449723;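 active = hit in primary screen, with calcium signal over 5 SD above buffer well mean in both duplicates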;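 note: counter screen cells carry the mu-opioid receptor alone and lack TRPC4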); details: Fluo-4 calcium fluorescence, at 10 µM; stronger effect = higher value
[16] = calcium flux enhancement in mu-opioid HEK293 cells, confirmation, counter-screen for TRPC4 allosteric potentiator project, cell-based, HEK293 mu-opioid receptor line (AID 449724;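 active = calcium signal rise more than 3 SD above the low-dose agonist control mean, in both duplicate plates and the primary screen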); details: Fluo-4 calcium flux, at 10 µM, compound added before EC20 DAMGO stimulus; stronger effect = higher value

Short transient receptor potential channel 6 (Mus musculus), sequence (Q61143 whole entry, looked up): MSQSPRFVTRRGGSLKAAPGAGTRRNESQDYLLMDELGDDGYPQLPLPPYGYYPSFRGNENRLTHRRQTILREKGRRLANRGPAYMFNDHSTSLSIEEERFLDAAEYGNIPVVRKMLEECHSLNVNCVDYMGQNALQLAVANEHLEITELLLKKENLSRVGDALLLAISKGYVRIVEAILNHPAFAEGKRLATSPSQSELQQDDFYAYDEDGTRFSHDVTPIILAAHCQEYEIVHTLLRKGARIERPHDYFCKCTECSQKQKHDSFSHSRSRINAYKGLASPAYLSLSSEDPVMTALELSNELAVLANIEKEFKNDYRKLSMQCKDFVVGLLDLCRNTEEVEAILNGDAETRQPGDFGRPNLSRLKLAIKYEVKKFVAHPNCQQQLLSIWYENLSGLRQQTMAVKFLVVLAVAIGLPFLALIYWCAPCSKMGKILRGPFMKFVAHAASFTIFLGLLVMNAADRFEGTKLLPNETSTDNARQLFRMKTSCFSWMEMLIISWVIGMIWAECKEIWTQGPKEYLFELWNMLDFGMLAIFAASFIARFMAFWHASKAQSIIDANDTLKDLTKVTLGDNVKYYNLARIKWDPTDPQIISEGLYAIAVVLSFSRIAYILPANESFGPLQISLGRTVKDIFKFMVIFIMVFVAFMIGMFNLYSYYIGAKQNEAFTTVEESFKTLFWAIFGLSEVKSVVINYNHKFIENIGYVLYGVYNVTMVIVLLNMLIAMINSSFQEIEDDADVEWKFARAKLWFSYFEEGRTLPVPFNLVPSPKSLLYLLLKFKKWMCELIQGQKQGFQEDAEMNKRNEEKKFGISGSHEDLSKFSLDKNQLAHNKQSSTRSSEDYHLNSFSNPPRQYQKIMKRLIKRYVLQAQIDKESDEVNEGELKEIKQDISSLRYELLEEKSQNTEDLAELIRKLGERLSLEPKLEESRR
Short transient receptor potential channel 4 (Mus musculus), sequence (Q9QUQ5 whole entry, looked up): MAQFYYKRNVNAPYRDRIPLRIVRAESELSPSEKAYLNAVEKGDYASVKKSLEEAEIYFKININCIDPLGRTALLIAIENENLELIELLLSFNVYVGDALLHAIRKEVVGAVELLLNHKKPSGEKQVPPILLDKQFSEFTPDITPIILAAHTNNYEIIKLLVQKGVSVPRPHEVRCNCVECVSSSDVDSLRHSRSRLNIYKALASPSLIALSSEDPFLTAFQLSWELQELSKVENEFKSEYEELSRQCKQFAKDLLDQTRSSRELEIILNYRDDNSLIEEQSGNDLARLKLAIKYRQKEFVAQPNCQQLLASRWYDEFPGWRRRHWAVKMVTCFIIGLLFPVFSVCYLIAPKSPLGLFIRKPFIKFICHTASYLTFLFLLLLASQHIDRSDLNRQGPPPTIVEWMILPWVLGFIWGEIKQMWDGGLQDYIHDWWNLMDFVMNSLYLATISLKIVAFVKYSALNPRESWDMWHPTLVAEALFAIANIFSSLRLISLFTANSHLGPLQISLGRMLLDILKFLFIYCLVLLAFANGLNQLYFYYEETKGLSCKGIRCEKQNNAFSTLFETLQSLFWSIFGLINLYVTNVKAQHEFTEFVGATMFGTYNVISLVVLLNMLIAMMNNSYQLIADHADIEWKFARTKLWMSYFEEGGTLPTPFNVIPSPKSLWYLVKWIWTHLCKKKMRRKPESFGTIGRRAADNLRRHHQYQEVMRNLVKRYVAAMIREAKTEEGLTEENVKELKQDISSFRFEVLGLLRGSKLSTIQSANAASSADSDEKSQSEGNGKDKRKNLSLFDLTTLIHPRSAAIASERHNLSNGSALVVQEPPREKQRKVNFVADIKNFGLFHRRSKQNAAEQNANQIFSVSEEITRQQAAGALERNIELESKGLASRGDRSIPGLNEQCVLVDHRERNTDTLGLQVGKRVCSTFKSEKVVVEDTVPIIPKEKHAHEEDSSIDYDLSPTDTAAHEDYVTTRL

CNC[C@H](CC1CCCCC1)NC[C@H](Cc1ccccc1)NCCC12CC3CC(CC(C3)C1)C2
inactive: outcome [2] | outcome [3] | outcome [4] | outcome [5] | outcome [6] | outcome [7] | outcome [8] | outcome [9] | outcome [10] | outcome [11] | outcome [13] | outcome [14] | outcome [16]
active: activation [1] 219% | activation [12] 63.4% | activation [15] 51.7%

O=C1/C(=C\c2cc(Cl)c(O)c(Cl)c2)SC(=S)N1Cc1ccccc1
inactive: outcome [2] | outcome [3] | outcome [5] | outcome [6] | outcome [7] | outcome [8] | outcome [9] | outcome [13]
active: activation [1] 118% | potentiation [4] 43% | activation [10] 1320% | potentiation, percent of control [11] 640% | activation [12] 105% | potentiation [14] 27.4% | activation [15] 248% | activation [16] 3240%

Cc1cc(-c2ccc(C)c(S(=O)(=O)NCCCN(Cc3ccccc3)C(C)C)c2)on1
active: activation [1] 161% | activation [10] 44.5% | activation [12] 56.3%
inactive: outcome [2] | outcome [3] | outcome [4] | outcome [5] | outcome [6] | outcome [7] | outcome [8] | outcome [9] | outcome [11] | outcome [13] | outcome [14] | outcome [15] | outcome [16]

O=C(NCCCN1CCN(CCCNC(=O)c2ccc3c(c2)OCO3)CC1)c1ccc2c(c1)OCO2
inactive: outcome [3] | outcome [4] | outcome [5] | outcome [6] | outcome [7] | outcome [8] | outcome [9] | outcome [10] | outcome [11] | outcome [13] | outcome [14] | outcome [15] | outcome [16]
active: activation [1] 112% | activation [2] 76% | activation [12] 37.2%

Cc1ccc(C)c(-n2cc(CNCCc3cnccn3)c(-c3ccccc3)n2)c1
inactive: outcome [3] | outcome [4] | outcome [5] | outcome [6] | outcome [7] | outcome [8] | outcome [9] | outcome [11] | outcome [12] | outcome [13] | outcome [14] | outcome [15] | outcome [16]
active: activation [1] 152% | activation [2] 54% | activation [10] 40%

Cc1ccc(C(=O)NNC(=S)NC(=O)c2ccc(Cl)cc2)cc1
active: activation [10] 29.5% | activation [12] 77.8%
inactive: outcome [1] | outcome [2] | outcome [3] | outcome [4] | outcome [5] | outcome [6] | outcome [7] | outcome [8] | outcome [9] | outcome [11] | outcome [13] | outcome [14] | outcome [15] | outcome [16]

CCn1cc(CN2CCC(n3nccc3NC(=O)CCOc3ccccc3)CC2)cn1
inactive: outcome [2] | outcome [3] | outcome [4] | outcome [5] | outcome [6] | outcome [7] | outcome [8] | outcome [9] | outcome [10] | outcome [11] | outcome [12] | outcome [13] | outcome [14] | outcome [15] | outcome [16]
active: activation [1] 78%

Cc1cccc(NC(=S)NCC(c2cccnc2)N(C)C)c1C (centres undefined)
active: activation [1] 82% | activation [2] 106%
inactive: outcome [3] | outcome [4] | outcome [5] | outcome [6] | outcome [7] | outcome [8] | outcome [9] | outcome [10] | outcome [11] | outcome [12] | outcome [13] | outcome [14] | outcome [15] | outcome [16]

COc1cc(OC)cc(C(=O)NC2CCCN(Cc3ccc(Cl)cc3)C2)c1 (centres undefined)
active: activation [1] 111% | activation [10] 44.5% | activation [12] 31.6%
inactive: outcome [2] | outcome [3] | outcome [4] | outcome [5] | outcome [6] | outcome [7] | outcome [8] | outcome [9] | outcome [11] | outcome [13] | outcome [14] | outcome [15] | outcome [16]

Fc1ccc(-c2nnc(CN3CCN(c4ncc(C(F)(F)F)cc4Cl)CC3)o2)cc1
inactive: outcome [2] | outcome [3] | outcome [4] | outcome [5] | outcome [6] | outcome [7] | outcome [8] | outcome [9] | outcome [11] | outcome [13] | outcome [14] | outcome [15] | outcome [16]
active: activation [1] 120% | activation [10] 35.5% | activation [12] 23.8%

CN(C)CCCN(C(=O)c1ccc(C(=O)c2ccccc2)cc1)c1nc2ccc(F)cc2s1
inactive: outcome [2] | outcome [3] | outcome [4] | outcome [5] | outcome [6] | outcome [7] | outcome [8] | outcome [9] | outcome [10] | outcome [11] | outcome [12] | outcome [13] | outcome [14] | outcome [15] | outcome [16]
active: activation [1] 83%

CC(C)c1ccc(NC(=S)N(C)CCc2ccccn2)cc1
inactive: outcome [1] | outcome [2] | outcome [3] | outcome [4] | outcome [5] | outcome [6] | outcome [7] | outcome [8] | outcome [9] | outcome [10] | outcome [11] | outcome [13] | outcome [14] | outcome [15] | outcome [16]
active: activation [12] 25.6%

COc1cccc(C(=O)N(C)CC2CCN(CCc3cccc(C(F)(F)F)c3)CC2)c1
inactive: outcome [3] | outcome [4] | outcome [5] | outcome [6] | outcome [7] | outcome [8] | outcome [9] | outcome [11] | outcome [12] | outcome [13] | outcome [14] | outcome [15] | outcome [16]
active: activation [1] 93% | activation [2] 77% | activation [10] 62.5%

CCCc1c(O)nc(SCCN(CCC)CCC)[nH]c1=O
inactive: outcome [2] | outcome [3] | outcome [4] | outcome [5] | outcome [6] | outcome [7] | outcome [8] | outcome [9] | outcome [10] | outcome [11] | outcome [13] | outcome [15] | outcome [16]
active: activation [1] 96% | activation [12] 12.4% | potentiation [14] 23.3%
